# The supplement of paper PMC12282887
# ± gives the standard deviation of the averaged measurements.
# Columns and labels:
# Experiment in all cases: promoter activity interaction Z-score (Lux/OD deviation from empty-vector control); higher = stronger promoter induction by the compound
# [1] = system: E. coli BW25113 acrABp lux reporter
# Procedure, shortened: (§1)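 E. coli BW25113 (wild type or marA, soxS or rob deletion) carrying low-copy luxCDABE promoter reporters grew in 40 µl LB Lennox in 384-well plates at 37°C. Each compound was tested at four 1:2 dilutions in biological duplicates. OD600 and luminescence were read every 30 min for 12 h. Areas were taken over 0–8 h (wild type) or 1–9 h (mutants), and wells below 10% of median growth area were removed. The score is the Z-transformed residual of growth-normalised luminescence fitted against the empty-vector control.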
# [2] = system: E. coli BW25113 micFp lux reporter
# Procedure, shortened: as §1
# [3] = system: E. coli BW25113 ompFp lux reporter
# Procedure, shortened: as §1
# [4] = system: E. coli BW25113 robp lux reporter
# Procedure, shortened: as §1
# [5] = system: E. coli BW25113 soxSp lux reporter
# Procedure, shortened: as §1
# [6] = system: E. coli BW25113 tolCp lux reporter
# Procedure, shortened: as §1
# [7] = 0.063 µg/ml, genetic background: wild type
# [8] = 0.063 µg/ml, genetic background: ΔmarA
# [9] = 0.063 µg/ml, genetic background: Δrob
# [10] = 0.063 µg/ml, genetic background: ΔsoxS
# [11] = 0.13 µg/ml, genetic background: wild type
# [12] = 0.13 µg/ml, genetic background: ΔmarA
# [13] = 0.13 µg/ml, genetic background: Δrob
# [14] = 0.13 µg/ml, genetic background: ΔsoxS
# [15] = 0.25 µg/ml, genetic background: wild type
# [16] = 0.25 µg/ml, genetic background: ΔmarA
# [17] = 0.25 µg/ml, genetic background: Δrob
# [18] = 0.25 µg/ml, genetic background: ΔsoxS
# [19] = 0.5 µg/ml, genetic background: wild type
# [20] = 0.5 µg/ml, genetic background: ΔmarA
# [21] = 0.5 µg/ml, genetic background: Δrob
# [22] = 0.5 µg/ml, genetic background: ΔsoxS
smiles,measurement,setting,value
CO[C@@]12[C@H](COC(N)=O)C3=C(C(=O)C(C)=C(N)C3=O)N1C[C@@H]1N[C@@H]12 [Mitomycin C],promoter activity interaction Z-score,[1]; [7],0.203 ± 0.26
same,promoter activity interaction Z-score,[1]; [8],-0.582 ± 1.1
same,promoter activity interaction Z-score,[1]; [9],0.184 ± 0.69
same,promoter activity interaction Z-score,[1]; [10],0.15 ± 0.32
same,promoter activity interaction Z-score,[1]; [11],-0.161 ± 0.0059
same,promoter activity interaction Z-score,[1]; [12],1.65 ± 0.15
same,promoter activity interaction Z-score,[1]; [13],0.0466 ± 0.51
same,promoter activity interaction Z-score,[1]; [14],0.106 ± 0.043
same,promoter activity interaction Z-score,[1]; [15],0.269 ± 0.076
same,promoter activity interaction Z-score,[1]; [16],0.437 ± 0.76
same,promoter activity interaction Z-score,[1]; [17],-0.105 ± 0.42
same,promoter activity interaction Z-score,[1]; [18],-0.0948 ± 0.4
same,promoter activity interaction Z-score,[1]; [19],0.332 ± 0.099
same,promoter activity interaction Z-score,[1]; [20],1.08 ± 0.83
same,promoter activity interaction Z-score,[1]; [21],-0.0462 ± 0.55
same,promoter activity interaction Z-score,[1]; [22],0.117 ± 0.79
same,promoter activity interaction Z-score,[2]; [7],0.161 ± 0.24
same,promoter activity interaction Z-score,[2]; [8],0.0738 ± 0.13
same,promoter activity interaction Z-score,[2]; [9],-0.0403 ± 0.002
same,promoter activity interaction Z-score,[2]; [10],0.173 ± 0.094
same,promoter activity interaction Z-score,[2]; [11],-0.0611 ± 0.13
same,promoter activity interaction Z-score,[2]; [12],0.273 ± 0.08
same,promoter activity interaction Z-score,[2]; [13],0.135 ± 0.19
same,promoter activity interaction Z-score,[2]; [14],0.423 ± 0.057
same,promoter activity interaction Z-score,[2]; [15],0.189 ± 0.054
same,promoter activity interaction Z-score,[2]; [16],0.0506 ± 0.14
same,promoter activity interaction Z-score,[2]; [17],-0.0293 ± 0.023
same,promoter activity interaction Z-score,[2]; [18],-0.0557 ± 0.14
same,promoter activity interaction Z-score,[2]; [19],-0.299 ± 0.0083
same,promoter activity interaction Z-score,[2]; [20],-0.029 ± 0.23
same,promoter activity interaction Z-score,[2]; [21],0.266 ± 0.055
same,promoter activity interaction Z-score,[2]; [22],0.362 ± 0.13
same,promoter activity interaction Z-score,[3]; [7],0.468 ± 0.27
same,promoter activity interaction Z-score,[3]; [8],-0.243 ± 0.38
same,promoter activity interaction Z-score,[3]; [9],0.492 ± 0.67
same,promoter activity interaction Z-score,[3]; [10],0.619 ± 0.42
same,promoter activity interaction Z-score,[3]; [11],0.0398 ± 0.41
same,promoter activity interaction Z-score,[3]; [12],1.58 ± 1
same,promoter activity interaction Z-score,[3]; [13],0.963 ± 0.14
same,promoter activity interaction Z-score,[3]; [14],0.857 ± 0.077
same,promoter activity interaction Z-score,[3]; [15],0.439 ± 0.22
same,promoter activity interaction Z-score,[3]; [16],-0.0015 ± 0.17
same,promoter activity interaction Z-score,[3]; [17],1 ± 0.15
same,promoter activity interaction Z-score,[3]; [18],-0.0721 ± 0.25
same,promoter activity interaction Z-score,[3]; [19],0.63 ± 0.16
same,promoter activity interaction Z-score,[3]; [20],1.34 ± 1.3
same,promoter activity interaction Z-score,[3]; [21],1.2 ± 0.71
same,promoter activity interaction Z-score,[3]; [22],0.778 ± 0.46
same,promoter activity interaction Z-score,[4]; [7],0.242 ± 0.52
same,promoter activity interaction Z-score,[4]; [8],-0.678 ± 0.028
same,promoter activity interaction Z-score,[4]; [9],0.808 ± 0.56
same,promoter activity interaction Z-score,[4]; [10],-0.138 ± 0.57
same,promoter activity interaction Z-score,[4]; [11],0.512 ± 0.4
same,promoter activity interaction Z-score,[4]; [12],2.91 ± 0.44
same,promoter activity interaction Z-score,[4]; [13],0.0783 ± 0.46
same,promoter activity interaction Z-score,[4]; [14],0.758 ± 1.5
same,promoter activity interaction Z-score,[4]; [15],1.16 ± 0.6
same,promoter activity interaction Z-score,[4]; [16],0.136 ± 0.099
same,promoter activity interaction Z-score,[4]; [17],0.453 ± 0.084
same,promoter activity interaction Z-score,[4]; [18],-0.883 ± 0.36
same,promoter activity interaction Z-score,[4]; [19],1.05 ± 0.1
same,promoter activity interaction Z-score,[4]; [20],0.91 ± 0.79
same,promoter activity interaction Z-score,[4]; [21],0.226 ± 0.38
same,promoter activity interaction Z-score,[4]; [22],-0.0862 ± 0.5
same,promoter activity interaction Z-score,[5]; [7],0.078 ± 0.11
same,promoter activity interaction Z-score,[5]; [8],-0.129 ± 0.16
same,promoter activity interaction Z-score,[5]; [9],-0.043 ± 0.0072
same,promoter activity interaction Z-score,[5]; [10],0.00107 ± 0.095
same,promoter activity interaction Z-score,[5]; [11],-0.0775 ± 0.16
same,promoter activity interaction Z-score,[5]; [12],-0.0258 ± 0.096
same,promoter activity interaction Z-score,[5]; [13],-0.0896 ± 0.043
same,promoter activity interaction Z-score,[5]; [14],-0.0792 ± 0.22
same,promoter activity interaction Z-score,[5]; [15],0.185 ± 0.009
same,promoter activity interaction Z-score,[5]; [16],-0.158 ± 0.067
same,promoter activity interaction Z-score,[5]; [17],0.12 ± 0.092
same,promoter activity interaction Z-score,[5]; [18],-0.0761 ± 0.073
same,promoter activity interaction Z-score,[5]; [19],0.163 ± 0.12
same,promoter activity interaction Z-score,[5]; [20],-0.1 ± 0.14
same,promoter activity interaction Z-score,[5]; [21],-0.0272 ± 0.011
same,promoter activity interaction Z-score,[5]; [22],0.103 ± 0.21
same,promoter activity interaction Z-score,[6]; [7],0.274 ± 0.61
same,promoter activity interaction Z-score,[6]; [8],-0.71 ± 0.23
same,promoter activity interaction Z-score,[6]; [9],-0.666 ± 0.03
same,promoter activity interaction Z-score,[6]; [10],0.252 ± 0.77
same,promoter activity interaction Z-score,[6]; [11],0.0384 ± 0.54
same,promoter activity interaction Z-score,[6]; [12],0.367 ± 0.36
same,promoter activity interaction Z-score,[6]; [13],0.81 ± 0.56
same,promoter activity interaction Z-score,[6]; [14],0.264 ± 0.25
same,promoter activity interaction Z-score,[6]; [15],0.00312 ± 0.045
same,promoter activity interaction Z-score,[6]; [16],-0.556 ± 0.81
same,promoter activity interaction Z-score,[6]; [17],0.121 ± 0.86
same,promoter activity interaction Z-score,[6]; [18],1.27 ± 0.93
same,promoter activity interaction Z-score,[6]; [19],0.54 ± 0.56
same,promoter activity interaction Z-score,[6]; [20],-0.295 ± 0.4
same,promoter activity interaction Z-score,[6]; [21],0.224 ± 0.11
same,promoter activity interaction Z-score,[6]; [22],1.46 ± 0.25
